High-throughput results from PubChem.
Pf growth 96h: inhibits malaria parasite growth, 96 h; Potency, µM (top dose mostly 28.7 µM), inactives show at the highest dose activity change, negative = inhibition, usual class: inhibitors; actives 6.9% (n = 320,000); AID 504834; P. falciparum luciferase reporter growth, 96 h
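Two-generation exposure (96 h) targets delayed-death phenotype. Reporter parasites carrying integrated firefly luciferase, in red cells at 2% hematocrit and 0.05% parasitemia final, kept at 37 C, 5% CO2; luminescence loss indicates inhibition.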
Pf growth 48h: inhibits P. falciparum growth in the first generation, 48 h; P. falciparum luciferase growth in erythrocytes, 48 h; Potency, µM (doses to about 28.7 µM), without a hit: at the top dose activity change, negative = inhibition, actives largely listed as inhibitors; actives 5.9% (n = 310,000)
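Luciferase-expressing parasites in RBCs, 2% Hct / 0.1% parasitemia final; RPMI 1640 + 0.5% Albumax; 37 C, 5% CO2, one generation; luminescence read-out, lower signal = inhibition.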
AMA1-RON2 inh: disrupts binding of P. falciparum AMA1 to RON2. AlphaScreen AMA1-biotinylated RON2 peptide binding. Potency, µM (doses to about 58.2 µM), inactives show top-dose activity change, negative = inhibition, usual class: inhibitors. actives 0.2% (n = 360,000);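 note: 0% = vehicle wells and -100% = peptide control; nearly all actives have a fitted effect of over 45% in size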
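AMA1 (3D7) with his tag at 25 nM final met compounds first, then biotinylated RON2 peptide at 25 nM; detection used donor plus acceptor beads, 10 µg/mL apiece, read by AlphaScreen after 30 min at room temperature.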
VACV Venus inh: vaccinia inhibition (Venus reporter); AID 720580; actives 0.46% (n = 330,000); Vaccinia virus Venus reporter expression, fluorescence; Potency, µM (series often up to 36.5 µM), for the others: top-dose activity change, negative = inhibition, most hits filed as inhibitors; calls by dose curve; tested in A549 cells; note: nearly all actives have a fitted effect of over 30% in size
VACV mCherry inh: inhibitors of vaccinia virus infection (mCherry reporter signal). Vaccinia virus mCherry reporter infection, fluorescence. Potency, µM (titrated, usually from 36.5 µM), for the others: at the highest dose activity change, negative = inhibition, usual class: inhibitors. actives 0.63% (n = 310,000). AID 720579; calls by dose curve; tested in A549 cells; note: nearly all actives have a fitted effect of over 35% in size
Starred values were filed as active, the others as inactive; i = inactive; ? = inconclusive; . = no result shown; [ ] = remark or other dose. The list is not random: actives were taken first. Their share in the collection is about 8.7%. Unless noted, calls come from the whole dose curve; as a rule, active = well fitted curve in the direction sought with a large enough effect; inconclusive = small, poorly fitted or top-dose-only effect, or another doubt; inactive = no such curve, though single readings can be large; an effect the other way counts as inactive or inconclusive. Unless noted, % is set by controls: 0 for no effect and ±100 for the full control effect; potency is the fitted concentration of half-maximal effect.

SMILES	Pf growth 96h	Pf growth 48h	AMA1-RON2 inh	VACV Venus inh	VACV mCherry inh
CCOCCCNC(=O)C1CCCN(S(=O)(=O)c2cccc3nsnc23)C1 (configuration not stated)	8.3µM*	-9%	-5%	-18%	-12%
CCOC(=O)C(C)n1cnc2c(nnn2-c2ccc(OC)cc2)c1=O (configuration not stated)	-4%	14%	6%	.	.
CCc1nc(SCc2ccccc2C#N)n[nH]1	9.3µM*	-12%	5%	-14%	0%
CO[C@H]1/C=C\O[C@@]2(C)Oc3c(C)c(O)c4c(O)c(c(C=NN5CCN(C6CCCC6)CC5)c(O)c4c3C2=O)NC(=O)C(C)=CC=C[C@H](C)[C@H](O)[C@@H](C)[C@@H](O)[C@@H](C)[C@H](OC(C)=O)[C@H]1C	.	.	.	-17%	-23%
Cn1c(SCCOc2ccccc2)nnc1-c1ccc(NC(=O)CCc2ccccc2)cc1	.	.	.	-4%	-9%
S=C(Nc1ccc(Cl)cc1)Nc1cccc2cnccc12	12µM*	?	-9%	0%	-10%
COc1cc(CNCCc2ccc(S(N)(=O)=O)cc2)ccc1OCC(=O)NC(C)(C)C	13µM*	-17%	11%[11.6 µM]	-16%	-13%
C=CCn1c(SCc2n[nH]c(=S)n2-c2ccccc2)nnc1-c1ccccc1	6.6µM*	-13%	57%	.	.
Cc1ccc(C(c2c(C)nn(-c3ccccc3)c2N)c2c(C)nn(-c3ccccc3)c2N)cc1	13µM*	10µM*	-5%	-5%	-15%
CCn1c(SCC(=O)c2c(N)n(C3CC3)c(=O)[nH]c2=O)nnc1-c1ccccc1OC	8.3µM*	?	13%	-8%	i
CCc1ccc(NC(=O)Nc2ccc3c(c2)CCC3)cc1	22%	47%	0%	-13%	-12%
COc1cc2c(cc1NC(=O)C(C)N1CCN(S(=O)(=O)c3ccc(C)c(C)c3)CC1)oc1ccccc12 (configuration not stated)	3.3µM*	.	0%	.	.
O=C(CN1CCCCCC1)N1c2ccccc2Sc2ccccc21	?	?	-5%	-6%	-12%
NC(=O)N1CCN(CCCN2c3ccccc3Sc3cc(Cl)ccc32)CC1	.	.	?	-27%	-15%
O=C(CCc1ccc(S(=O)(=O)NC2CCCCC2)cc1)NCc1ccccn1	-14%	29%	30%	-3%	-27%
CN1CCN(c2nc(-c3ccc(Cl)c(Cl)c3)nc3ccccc23)CC1	?	-25%	.	.	.
O=C(Cn1ccn(-c2ccc(F)c(F)c2)c(=O)c1=O)NCc1ccccc1	.	.	.	-1%	-5%
CCCOP(=O)(OCCC)C(Nc1cccc(C(F)(F)F)c1)c1ccc(C)cc1 (configuration not stated)	12µM*	?	-7%	.	.
CC(C)C[C@@H](NC(=O)[C@H](Cc1ccccc1)NC(=O)c1cnccn1)B(O)O	0.03µM*	0.067µM*	.	.	.
O=C1CSC2(CCN(CCCN3c4ccccc4Sc4ccc(Cl)cc43)CC2)N1	8.5µM*	?	.	.	.
CNc1c(Br)cc(/C=C2\C=C(C(O)c3cc(Br)c(NC)c(Br)c3)c3ccccc32)cc1Br (configuration not stated)	.	.	.	1%	-6%
O=C(CSc1cccc[n+]1[O-])c1cc2ccccc2o1	4.1µM*	.	1%	0%	.
CCc1nnc2c(Nc3ccc(Br)c(C)c3)nc3ccccc3n12	.	.	.	0%	-8%
CCOC(=O)c1c(C)n(-c2ccc(C)cc2)c2ccc(OCC(O)CNCCCO)cc12 (configuration not stated)	116%	?	-16%	-26%	?
CN1CCc2c(sc(NC(=O)c3ccc4ccccc4c3)c2C(N)=O)C1	?	-70%	.	.	.
SMILES	Pf growth 96h	Pf growth 48h	AMA1-RON2 inh	VACV Venus inh	VACV mCherry inh
COCCNc1oc(/C=C/c2ccc(F)cc2)nc1C#N	.	.	.	-7%	-13%
COc1cc(NS(=O)(=O)c2ccc(C)c(C)c2)c(OC)cc1Cl	6.6µM*	-4%	5%	.	.
O=C(CCn1c(=O)oc2ccccc21)N1CCN(C(c2ccccc2)c2ccccc2)CC1	31%	5.9µM*	-7%	-8%	-14%
COc1ccc(C)cc1NC(=O)c1sc2nc(-c3ccc(F)cc3)cn2c1C	.	.	.	-18%	-27%
CCNC(=O)NC1(C(=O)Nc2ccc3c(c2)CCC3)CCCCC1	2.9µM*	1%	72%	-6%	i
C[C@]12CCC3C(CCC4=C(Cl)C(=O)CC[C@@]43C)C1CCC2O (some centres not stated)	11µM*	?	.	.	.
COC(=O)CN(n1cnnc1)S(=O)(=O)c1ccccc1	12µM*	9%	-4%	.	.
CCCOc1ccc(C(=O)Nc2ccc3oc(-c4ccncc4)nc3c2)cc1	.	.	.	-11%	-9%
O=C(NCCc1ccncc1)c1cnn(-c2ncc3c(n2)-c2ccccc2CCC3)c1C1CC1	.	.	.	-11%	-4%
CC1=C(C(=O)Nc2cccnc2)C(c2ccc(C)cc2)n2nc(SCc3ccccc3F)nc2N1 (configuration not stated)	.	.	.	3%	-10%
Nc1c(C(=O)CSc2nncn2-c2ccccc2)c(=O)[nH]c(=O)n1C1CC1	12µM*	?	0%	.	.
O=C(CCl)NCCNC(=O)c1cc(OCC(F)(F)F)ccc1OCC(F)(F)F	?	?	7%	2µM*	2µM*
Fc1ccc(C2c3[nH]c4ccccc4c3CCN2Cc2cccn2-c2ncccn2)cc1 (configuration not stated)	18%	-3%	-25%	24%	4.5µM*
O=C1C2CCCN2C(c2ccncc2)N1c1ccc(Cl)c(Cl)c1 (configuration not stated)	0.83µM*	13µM*	3%	.	.
CCOP(=O)(OCC)C(Nc1cccc(C(F)(F)F)c1)c1ccc(F)cc1 (configuration not stated)	?	?	10%	-8%	i
CCc1ccc(NC(=S)NC2CC3CCC(C2)N3Cc2ccco2)cc1 (configuration not stated)	0%	?	-6%	?	?
COc1cccc(NC(=O)CCc2nnc3n(Cc4ccccc4Cl)c(=O)c4ccccc4n23)c1	.	.	.	-26%	-25%
CSc1ncc(CN2CCc3c([nH]c4ccccc34)C2c2cccc(O)c2)cn1 (configuration not stated)	-53%	4.1µM*	-8%	.	.
CC(=O)c1cccc(NC(=O)c2sc(-n3nc(C)c(Cc4ccccc4)c3C)nc2C)c1	.	.	.	-21%	-20%
CC(Oc1ccc(Br)cc1)c1nc2c3ccccc3nc(=S)n2[nH]1 (configuration not stated)	?	1.5µM*	53%	-23%	-5%
COc1cc2c(cc1OC)-c1cc(=Nc3c(C)cc(C)cc3C)n(C)c(=O)n1CC2	0.76µM*	0.67µM*	.	-23%	-28%
